About 5,000 (1.4%) of roughly 360,000 compounds were called active.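 The calls were made as follows: active = inhibition of 50% or more, scaled per plate between neutral and stimulator controls; inactive = the rest.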 The sample as a whole holds a higher share of actives than the screen did.
Experiment: mitochondrial permeability transition pore inhibitors, primary screen, biochemical, isolated mouse mitochondria, absorbance (AID 602449);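 also: 0% = DMSO wells given calcium and 100% = 1 mM EGTA wells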
Conditions: Ca2+ swelling absorbance, 30 min, at 10 µM, active compounds read high

inhibition, active:
COC(=O)c1sccc1NC(=O)CSc1ccccc1NS(=O)(=O)c1cc(Cl)ccc1Cl 86.3%, COc1ccc2sc(N(CCCN(C)C)C(=O)c3ccc(S(=O)(=O)N(C)C4CCCCC4)cc3)nc2c1 82.5%, N#Cc1ccc(C(=O)Nc2nc(-c3cccs3)c(C(=O)C(F)(F)F)s2)cc1 87.5%, COc1ccc(Br)cc1C(=O)NC(=S)Nc1cc(-c2nc3ccccc3[nH]2)ccc1C 70.7%, Cc1cc(C)cc(NC(=S)NCc2ccc(F)cc2)c1 50.1%

inhibition, inactive:
CCC(C)(C)NC(=O)CN(C(=O)C(=O)Nc1ccc2c(c1)OCCO2)C(C)(C)CC -1%, COc1cc(CCC(=O)Nc2ccncc2Cl)cc(OC)c1OC 0.5%, c1ccc(CSCCc2ccncc2)cc1 4%, Cc1ccc(Nc2c(F)c(F)c(F)c(F)c2C(=O)O)c(C)c1 -0.7%, O=C(CCN1CCc2ccccc2C(O)(c2ccccc2)C1)c1ccc2c(c1)OCCO2 (stereo not given) 2.6%, CCCCn1c(N)c(N(CCC(C)C)C(=O)COC(=O)c2cccnc2OCC)c(=O)[nH]c1=O 0.7%, CCCCNC(=O)CSc1nc2ccc(NC(=O)CSc3nnc(COc4ccccc4C)n3C)cc2s1 4.8%, COC(=O)C1(C)NC(c2ccccc2OC)C2C(=O)N(c3ccccc3)C(=O)C21 (stereo not given) 1.1%, CC(C)CNC(=S)Nc1ccc(F)cc1 2.1%, Cn1c(=O)c(=O)n(C)c2cc(S(=O)(=O)NCCN3CCN(c4ccccc4F)CC3)ccc21 1.9%, CCCCNC(=O)CSc1nc2ccc(NC(=O)CSc3nnc(N)s3)cc2s1 15.3%, O=C1CCCc2nn(-c3ccccc3)nc21 0.8%, Nc1ccc(OCC(O)C[n+]2ccc(CCS(=O)(=O)[O-])cc2)cc1 (stereo not given) -2.1%, COc1cccc(C(O)c2ncc(-c3ccc4ccccc4c3)[nH]2)c1 (stereo not given) -0.1%, NC1=NC[C@@H](Cc2ccc(O)cc2)N1CC1CCCCC1 0.7%, COc1cc(Br)c(-c2sc(Nc3ccccc3)n[n+]2-c2ccccc2)cc1OC 1.6%, C=CCN(CC=C)S(=O)(=O)c1ccc(C(=O)Nc2nc3c(s2)CCc2ccccc2-3)cc1 -1.2%, O=C(NCCc1ccccn1)c1ccc(COc2ccccc2)o1 -1.4%, Cc1nc(N2CCN(c3ccccn3)CC2)c2c(C)c(C(=O)Nc3ccc(F)c(Cl)c3)sc2n1 16.7%, CC(Sc1nnc(C2CC2)n1C1CC1)C(=O)Nc1ccc(C(N)=O)cc1 (stereo not given) 0.5%

— PubChem BioAssay AID602449 (Sanford-Burnham Center for Chemical Genomics, 2012)
